Screens from PubChem.
KDM5B inhibitor: blocks human KDM5B histone demethylase activity; Q9UGL1; KDM5B demethylase, FDH-coupled NADH fluorescence (FDH is formaldehyde dehydrogenase); Potency, µM (top dose mostly 57.7 µM), hits mostly inhibitors; 220,000 tested, 2.6% active; AID 1347165; active = well fitted inhibition curve with a large enough effect; note: nearly all actives have a fitted effect of over 70% in size
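KDM5BΔAP (200 nM final) in 50 mM HEPES pH 7.5, 0.01% Tween-20 was preincubated 10 min at RT with compound over a concentration range. Substrate mix (H3K4me3 12.5 µM, α-KG 25 µM, Fe²⁺, ascorbate, NAD⁺, FDH) was added, and NADH fluorescence change over 30 min gave dose-response curves.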
Numbers stand for hits; - = inactive. Only a selection was taken, and hits are over-represented in it overall.

SMILES	KDM5B inhibitor
CC(C)(Oc1nn(CC2CCOCC2)c2ccccc12)C(=O)NCc1ccncc1	-
CCc1noc(-c2cn(C3CCN(C(=O)COc4ccc(F)cc4)C3)nn2)n1 (centres undefined)	-
COc1cccc(CNC(=O)Nc2cccc(-c3ccc(N4CCOCC4)nn3)c2)c1	-
NS(=O)(=O)c1ccc(N/N=C/c2ccc(Br)cc2)c([N+](=O)[O-])c1	-
COc1ccc(C(=O)NCc2nnc3c(-c4nc(C5CC5)no4)cccn23)c(C)c1	-
CCNc1ncc(C(=O)N2CCN(CCCCOC)CC2)cn1	25µM
COc1ccc(S(=O)(=O)[C@H]2CS(=O)(=O)C[C@@H]2NCc2ccccn2)cc1	-
O=C(OCC(=O)N1CCc2ccccc21)c1ccccc1C(=O)c1ccc(Cl)c([N+](=O)[O-])c1	-
Cc1noc(C)c1-c1cc2c(cc(C)n2C)c(-c2cccc([S+](C)(=O)[O-])c2)n1	25µM
C=CCN(C)C(=O)[C@@H](C)C1CC[C@@]2(C)Cc3sc(NCCCC)nc3[C@@H](C)[C@@H]2[C@H]1O (some centres undefined)	35.5µM
COc1cccc(CNC(=O)c2ccc3oc(=O)n(Cc4ccccc4)c3c2)c1	-
CCc1ccc(CNC(=O)c2c(C)oc3ncnc(N4CCCCC4)c23)cc1	-
O=C(O)C/C(=C/c1cccs1)c1nc2ccccc2s1	-
COc1ccc2c(CCNC(=O)c3ccccc3F)c[nH]c2c1	-
COc1ccc(OC)c(CNC(=O)c2ccc3c(c2)N(S(C)(=O)=O)CC3)c1	-
N#CC1=C(SCC(=O)Nc2ccc3ccccc3c2)NC(=O)CC1c1ccccc1F (centres undefined)	-
COc1cccc(-c2cc3c(=O)n(CCNC(=O)c4ccoc4)ccn3n2)c1	-
O=C(N[C@H]1CCN2C(=O)c3cc(-c4ccc(Cl)cc4)ccc3NC(=O)[C@@H]2C1)c1ccncc1	-
CC(C)Oc1ccc(NC(=O)CCCc2cccs2)cc1	-
CCc1noc(-c2cccn3c(CNC(=O)c4ccccc4C)nnc23)n1	28µM
COc1ccnc(-c2nnc3ccc(Nc4cc(OC)c(OC)c(OC)c4)nn23)c1	-
O=C(NC1CCN(c2cc(-c3ccc(F)cc3)[nH]n2)C1)c1c[nH]c2ccccc12 (centres undefined)	14µM
CCCNC(=O)COc1cc(C)c2c(C)nn(-c3ccc(CC)cc3)c2n1	-
Fc1ccc(-c2noc(-c3nnn4c3COC(c3ccc(Cl)cc3)C4)n2)cc1 (centres undefined)	-
COC(=O)c1c(C)cccc1NS(=O)(=O)c1c(C)nn(C)c1C	-
SMILES	KDM5B inhibitor
O=C(NCc1ccncc1)c1nc(-c2ccc3cc[nH]c3c2)no1	-
O=C(NCc1ccnc(N2CCCC2)c1)c1ccc(O)c(Cl)c1	-
C=CCNC(=O)c1nc(-c2cccc3[nH]ccc23)no1	-
O=C(CN1CCN(c2ccccc2)CC1)NCC(F)(F)F	-
O=C(c1cc2ccccc2oc1=O)N1CCN(S(=O)(=O)c2ccc(F)cc2)CC1	-
Cc1cccc(S(=O)(=O)Nc2cccn3nc(C4CCC4)nc23)c1	-
c1ccc(OCc2noc(CN3CC[C@@H]4CCCC[C@H]4C3)n2)cc1	-
N#CC1CCN(C(=O)c2nc(-c3ccc(F)cc3)c3cnccn23)CC1	31.6µM
Cc1cc(C)cc(C(=O)NCCc2c[nH]c3ccccc23)c1	-
CCCCSc1nc2c(c(=O)n(C)c(=O)n2C)n1C/C=C/c1ccccc1	-
CSCC(=O)NCc1ccco1	-
Cc1cccc(N2CCN(C(=O)CCc3ccnc(N4CCCC4)c3)CC2)c1	-
O=C(NCc1nnc2c(-c3nc(C4CC4)no3)cccn12)c1ccc2ccccc2n1	-
Cc1ccc2nc(C)c(C(=O)N3CCN(Cc4ccccc4C)CC3)cc2c1	-
COc1ccc(-c2cc3nc4c(c(=O)n3[nH]2)CN(C(=O)c2ccncc2)CC4)cc1	-
O=C(OCCOc1ccc(Cl)cc1)c1ccccc1C(=O)c1ccc(Cl)cc1	-
Cc1oc2ccn(Cc3cccc(F)c3)c(=O)c2c1C(=O)NC(C)c1ccccn1 (centres undefined)	-
Cc1cc(C)cc(Nc2nc(C)cc(=O)n2CC(=O)Nc2cccc(C#N)c2)c1	28µM
CC(C)(C)c1ccc(C(=O)NCCc2ccccn2)cc1	-
COc1ccc(-c2coc3c(C)c(OCCN4CCC(C(N)=O)CC4)ccc3c2=O)cc1	-
CCN(CC)S(=O)(=O)c1ccc(NC(=O)c2noc3c2COc2ccc(C)cc2-3)cc1	-
COc1ccccc1C(=O)NC1CCN(c2cc(C(F)(F)F)ncn2)CC1	-
O=C(NCc1c[nH]c2ncccc12)c1ccc2ccccc2n1	-
N#Cc1cccc(-c2cn3c(n2)N(C(=O)c2ccccc2F)CCC3)c1	20µM
Cc1ccc(C)c(-n2ncc3c(NNC(=O)C4CCCCC4)ncnc32)c1	-
SMILES	KDM5B inhibitor
Cc1ccccc1NC(=O)CCc1ccnc(N2CCCC2)c1	28µM
CN(CC1CC1)C(=O)c1cc(-c2ccccc2Cl)nc2ccccc12	-
CC(C)NC(=O)C1CCCN1c1nc2ncccc2o1 (centres undefined)	-
COCCCN1CC(=O)N2C(c3ccc(C)cc3)c3[nH]c4ccccc4c3C[C@H]2C1=O (some centres undefined)	-
CC(C)c1ccc(NC(=O)O[C@@H]2CO[C@H]3[C@@H]2OC[C@@H]3NS(=O)(=O)c2cccs2)cc1	-
NC(=O)Cn1ccc2cc(OCC3CCN(c4cc(NC5CC5)ncn4)CC3)cnc21	39.8µM
COc1ccc(CNC(=O)[C@@H]2Cc3cn(Cc4cccnc4)c4cccc(c34)[C@H](CC(C)C)N2)cc1	-
CC1Cc2cc(/C=C3/SC(=S)N(C)C3=O)ccc2O1 (centres undefined)	-
Cc1ccc(-n2c(SCC(=O)N3CCCC3=O)nc3ccccc3c2=O)nc1	-
O=C(O)CCC(=O)N[C@H]1CCN2C(=O)c3cc(-c4cccc(C(F)(F)F)c4)ccc3NC(=O)[C@H]12	-
O=C(NCCOc1ccccc1)c1ccc2c(c1)OCCN(CCC(F)(F)F)C2	-
CN(C)Cc1ccc2c(c1)c(OC(C)(C)C(=O)NC1CC1)nn2Cc1ccccc1	35.5µM
COc1ccccc1CC(=O)N1CCCc2ncc(C(=O)NCCC(C)C)cc21	-
CC(C1CCCCC1)C(C)(CCC(=O)O)CC(=O)O (centres undefined)	-
COc1ccc(-c2c(NC(=O)c3ccco3)n(-c3ccccc3)nc(C)c2=O)cc1	-
CN(C)CCCNc1nc(-c2ccc(Cl)cc2)c(CC(=O)O)s1	-
Cc1ccccc1OCC(=O)OCc1cc(=O)n2ccsc2n1	-
CC(=O)N1CCN(C(C(=O)O)c2c[nH]c3ccc(C)cc23)CC1 (centres undefined)	-
Cc1ccc(C(=O)N[C@H]2CO[C@H]3[C@@H]2OC[C@@H]3Nc2nccc(-c3cccc(F)c3)n2)cc1	-
COc1cc(/C=N/O)ccc1OCC(=O)Nc1ccccc1	-
CCCCOc1ccc(NC(=O)CC)c2cccnc12	-
CCCCCn1nc(C(=O)OCC(=O)Nc2cc(C)on2)c2ccccc2c1=O	-
CC#CCn1cc2c3c(cccc31)[C@H](CC(C)C)N[C@H](C(=O)NCCC)C2	-
c1ccc(OCc2noc(-c3ccc(NC4CCSC4)nc3)n2)cc1 (centres undefined)	28µM
Cc1cc(CSc2ccc3c(c2)NC(=O)CO3)no1	-
